Test results as given in PubChem BioAssay (EPA / NIEHS).
Values joined by “and” are separate entries in the source; they are usually repeats but may differ in a detail not shown here. Identical values can stand only once. Some structures have more than one record in an assay (separate samples or runs), and their calls can disagree. Active and inactive are the calls of the source. The calls were made as follows: active = hit-call score of the fitted dose curve at least 0.9, where 1 is the maximum; inactive = score below 0.9.

How the values were obtained:
[1] = APR_HepG2_P-H2AX_72hr: Apredica 72-hour HepG2 Assay for H2AX Phosphorylation (AID 2282916); settings: imaging, actives raise or lower the signal;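 also: phospho-histone H2A.x immunostain intensity per cell marking DNA damage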
In short: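 Following 72 hr treatment with 0.39–200 uM compound, HepG2 cells were formaldehyde-fixed, permeabilized and stained for phospho-H2A.x; signal was measured by high-content imaging and fitted bidirectionally against DMSO controls.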

[2] = APR_HepG2_MitoMembPot_72hr: Apredica 72-hour HepG2 Assay for Mitochondrial Membrane Potential (AID 2282917); settings: imaging, actives raise or lower the signal
In short: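 Membrane potential read by MitoTracker Red CMXRos (250 nM, 30 min, pre-fixation) fluorescence imaging of HepG2 after 72 hr exposure. Ten concentrations, 0.39–200 uM, duplicate wells, 0.5% DMSO; fitted in both directions against DMSO baseline.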

[3] = APR_HepG2_MitoticArrest_72hr: Apredica 72-hour HepG2 Assay for Mitotic Arrest (AID 2282918); settings: high-content imaging, actives raise or lower the signal
In short: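 HepG2, 72 hr exposure, 0.39–200 uM in duplicate, 0.5% v/v DMSO final. Formaldehyde-fixed, Triton-permeabilized, anti-phospho-histone H3/FITC plus Hoechst. ArrayScan imaging at 20x; curves fit bidirectionally against DMSO baseline.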

[4] = APR_HepG2_MicrotubuleCSK_72hr: Apredica 72-hour HepG2 Assay for Microtubule CSK Stabilty (AID 2282919); settings: HepG2 microtubule cytoskeleton, high-content imaging, actives raise or lower the signal
In short: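 Read-out is tubulin fluorescence intensity from high-content imaging of HepG2 cells, with nuclei identified by Hoechst 33342. Treatment lasts 72 h at 0.39–200 uM, and curves are fitted bidirectionally against the DMSO negative control.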

[5] = APR_HepG2_P-H2AX_24hr: Apredica 24-hour HepG2 Assay for H2AX Phosphorylation (AID 2282920); settings: high-content imaging, actives raise or lower the signal
In short: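 HCS fluorescence imaging of phospho-H2A.x immunostain (with Hoechst 33342 nuclear counterstain) in HepG2 after 24 hr compound exposure; 10 concentrations, 0.39–200 uM, duplicate wells, 0.5% v/v DMSO. Gain or loss of signal fitted relative to DMSO baseline.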

[6] = APR_HepG2_StressKinase_72hr: Apredica 72-hour HepG2 Assay for Stress Kinase (AID 2282921); settings: HepG2 stress kinase (phospho-c-Jun) imaging, actives raise or lower the signal
In short: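 Fluorescence intensity of Cy3-tagged anti-phospho-c-Jun antibody, quantified per cell from Hoechst-defined nuclei across six images per well, served as the read-out following 72 h exposure (0.39–200 uM, 0.5% v/v DMSO).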

[7] = APR_HepG2_StressKinase_24hr: Apredica 24-hour HepG2 Assay for Stress Kinase (AID 2282922); settings: HepG2 stress kinase (phospho-c-Jun) imaging, actives raise or lower the signal
In short: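 HepG2, 24 hr dosing, 0.39–200 uM in duplicate, 0.5% DMSO; formaldehyde fix (3.7%), 0.5% Triton X-100; anti-phospho-c-Jun + Cy3 secondary, Hoechst counterstain; ArrayScan imaging; bidirectional curve fit vs DMSO baseline.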

[8] = APR_HepG2_p53Act_72hr: Apredica 72-hour HepG2 Assay for p53 Activation (AID 2282923); settings: high-content imaging, actives raise or lower the signal;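 also: average cellular p53 protein immunofluorescence intensity in HepG2 cells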
In short: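 HepG2 monolayers receive test compounds in duplicate at ten concentrations (0.39 through 200 uM) for 72 hr. They are then formaldehyde-fixed, antibody-labelled for p53, Hoechst-stained and imaged, with activity fitted bidirectionally versus DMSO.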

[9] = APR_HepG2_MitoMass_72hr: Apredica 72-hour HepG2 Assay for Mitochondrial Mass (AID 2282924); settings: high-content imaging, actives raise or lower the signal;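 also: MitoTracker Red CMXRos stain intensity per cell imaged as mitochondrial mass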
In short: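 HepG2, 72 hr cmpd, 10 conc 0.39–200 uM in dup, DMSO 0.5% v/v. MitoTracker Red CMXRos 250 nM 30 min pre-fix; formaldehyde 3.7% fix 30 min RT. HCS imaging, gain/loss fit vs DMSO.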

[10] = APR_HepG2_NuclearSize_72hr: Apredica 72-hour HepG2 Assay for Nuclear Size (AID 2282925); settings: high-content imaging, actives raise or lower the signal
In short: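 HepG2; cpd 0.39–200 uM, 10 conc, duplicate; 72 h; DMSO 0.5% v/v; fix 3.7% formaldehyde 30 min RT; Triton permeabilization; Hoechst 2 ug/mL; HCS imaging 20x; nuclear diameter; gain/loss fit vs DMSO.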

[11] = molecular target: CCAAT/enhancer-binding protein beta (Homo sapiens) (UniProt P17676); test: ATG_C_EBP_CIS: Attagene CIS-FACTORIAL HepG2 Assay for human CCAAT/Enhancer Binding Protein (C/EBP) beta (AID 2282927); settings: HepG2 Attagene cis-factorial transcription factor reporter; actives raise or lower the signal
In short: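 Changes in reporter mRNA, rather than exogenous chimeric receptor activity, reflect native C/EBP signalling in transfected HepG2 cells dosed for 24 h; transcripts are detected by RT-PCR and capillary electrophoresis.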

[12] = ATG_CMV_CIS: Attagene CIS-FACTORIAL HepG2 Assay for human CMV (Internal Marker) (AID 2282928); settings: HepG2 CMV promoter reporter, transcription factor profiling; actives raise or lower the signal;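 also: endpoint acts as a background internal control marker rather than a target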
In short: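 CMV internal-marker background readout in transiently transfected HepG2 cells bearing cis-regulated reporter units. Reporter mRNA is measured 24 h after dosing by RT-PCR and capillary electrophoresis, with bidirectional fitting against DMSO.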

[13] = ATG_DR4_LXR_CIS: Attagene CIS-FACTORIAL HepG2 Assay for human Liver X Receptor (LXR), DR4 submotif (AID 2282929); settings: HepG2 Attagene DR4 cis-reporter, mRNA transcription; actives raise or lower the signal
In short: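 Measures endogenous transcription factor activity via a DR4-driven reporter transcript in human HepG2 cells. Compounds incubated 24 h; mRNA quantified by RT-PCR and capillary electrophoresis, analysed as gain or loss of signal versus DMSO.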

[14] = ATG_AP_1_CIS: Attagene CIS-FACTORIAL HepG2 Assay for human Activator Protein 1 (AP-1) (AID 2282931); settings: HepG2 Attagene cis-factorial AP-1 reporter mRNA; actives raise or lower the signal
In short: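 Bidirectional concentration-response fitting against DMSO controls. Underlying signal: reporter mRNA from cis-promoter constructs in transiently transfected HepG2, measured after 24 h by RT-PCR and capillary electrophoresis.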

[15] = ATG_AP_2_CIS: Attagene CIS-FACTORIAL HepG2 Assay for human Activator Protein 2 (AP-2) (AID 2282932); settings: HepG2 AP-2 cis-reporter, Attagene transcription factor profiling; actives raise or lower the signal
In short: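 Step one: transient transfection of HepG2 with reporter transcription units. Step two: 24 h chemical exposure. Step three: RNA extraction, RT-PCR, labelled fragment analysis by capillary electrophoresis; DMSO serves as baseline.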

[16] = ATG_BRE_CIS: Attagene CIS-FACTORIAL HepG2 Assay for human Bone Morphogenetic Protein (BMP) Response Element (BRE) (AID 2282933); settings: HepG2 BMP response element reporter, Attagene transcription factor profiling; actives raise or lower the signal
In short: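 After a 24 h chemical treatment, transiently transfected HepG2 cells were lysed for RNA; reporter transcripts were quantified by fluorescent RT-PCR and capillary electrophoresis, normalised to DMSO.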

[17] = molecular target: Retinoic acid receptor alpha (Homo sapiens) (UniProt P10276); test: ATG_DR5_RAR_CIS: Attagene CIS-FACTORIAL HepG2 Assay for human Retinoic Acid Receptor Alpha (RARE), DR5 submotif (AID 2282934); settings: HepG2 Attagene cis-factorial RARE DR5 reporter, mRNA; actives raise or lower the signal;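 as to AC50: reporter responds to endogenous RAR alpha beta and gamma in HepG2 not RARA alone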
In short: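 HepG2, transient cis-reporter transfection, 24 h exposure. mRNA readout: RT-PCR, FAM label, HpaI cut, capillary electrophoresis. DMSO baseline, gain/loss fitting.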

[18] = molecular target: Transcription factor E2F1 (Homo sapiens) (UniProt Q01094); test: ATG_E2F_CIS: Attagene CIS-FACTORIAL HepG2 Assay for human E2F Transcription Factor 1 (AID 2282935); settings: HepG2 Attagene cis-reporter, E2F reporter RNA transcripts; actives raise or lower the signal
In short: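 Total RNA from 24 h-treated, reporter-transfected HepG2 cells undergoes DNase I treatment, oligo(dT) reverse transcription, PCR and 6-FAM primer extension before capillary electrophoresis.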

[19] = molecular target: Aryl hydrocarbon receptor (Homo sapiens) (UniProt P35869); test: ATG_Ahr_CIS: Attagene CIS-FACTORIAL HepG2 Assay for human Aryl Hydrocarbon Receptor (Ahr) (AID 2282930); settings: HepG2 AhR cis-factorial reporter transcription; actives raise or lower the signal
In short: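 HepG2, transient MRTU (cis) transfection, 24 h exposure. RNA → cDNA → PCR → 6-FAM primer extension → HpaI 2 h 37 C → CE. Fit: bidirectional, DMSO baseline.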

[20] = ATG_CRE_CIS: Attagene CIS-FACTORIAL HepG2 Assay for human cAMP Responsive Element (CRE) binding protein 3 (AID 2282926); settings: HepG2 CRE cis-reporter, Attagene multiplexed mRNA; actives raise or lower the signal
In short: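 Endogenous CRE-binding activity in HepG2 is reported through a cis-regulated transfected reporter. Following a day of exposure, mRNA levels are determined by reverse transcription PCR and fluorescent fragment analysis; fits run in both directions versus DMSO.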

Measured: AC50

Sequence of CCAAT/enhancer-binding protein beta (Homo sapiens) (P17676 whole entry, looked up): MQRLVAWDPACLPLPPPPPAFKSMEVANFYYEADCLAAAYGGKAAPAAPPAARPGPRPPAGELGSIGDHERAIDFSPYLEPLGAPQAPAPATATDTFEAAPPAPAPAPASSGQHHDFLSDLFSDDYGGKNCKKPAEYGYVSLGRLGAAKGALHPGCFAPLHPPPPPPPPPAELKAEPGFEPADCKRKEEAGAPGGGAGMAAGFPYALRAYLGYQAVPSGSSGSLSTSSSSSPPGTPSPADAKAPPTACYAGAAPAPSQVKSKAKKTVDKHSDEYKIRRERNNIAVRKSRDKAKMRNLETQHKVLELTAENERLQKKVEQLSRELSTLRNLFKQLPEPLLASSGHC
Sequence of Transcription factor E2F1 (Homo sapiens) (Q01094 whole entry, looked up): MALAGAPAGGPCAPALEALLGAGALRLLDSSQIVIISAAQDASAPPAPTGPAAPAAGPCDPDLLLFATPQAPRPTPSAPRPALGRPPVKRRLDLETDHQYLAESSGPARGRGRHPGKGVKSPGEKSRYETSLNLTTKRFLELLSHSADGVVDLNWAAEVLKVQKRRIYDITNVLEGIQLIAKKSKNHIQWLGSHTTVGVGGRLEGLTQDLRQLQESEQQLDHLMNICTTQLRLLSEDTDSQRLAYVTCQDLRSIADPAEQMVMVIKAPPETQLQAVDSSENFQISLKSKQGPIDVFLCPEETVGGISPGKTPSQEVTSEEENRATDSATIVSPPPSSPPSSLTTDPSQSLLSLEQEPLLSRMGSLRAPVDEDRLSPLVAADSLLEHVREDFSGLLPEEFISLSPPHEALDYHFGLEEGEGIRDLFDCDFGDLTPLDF
Sequence of Aryl hydrocarbon receptor (Homo sapiens) (P35869 whole entry, looked up): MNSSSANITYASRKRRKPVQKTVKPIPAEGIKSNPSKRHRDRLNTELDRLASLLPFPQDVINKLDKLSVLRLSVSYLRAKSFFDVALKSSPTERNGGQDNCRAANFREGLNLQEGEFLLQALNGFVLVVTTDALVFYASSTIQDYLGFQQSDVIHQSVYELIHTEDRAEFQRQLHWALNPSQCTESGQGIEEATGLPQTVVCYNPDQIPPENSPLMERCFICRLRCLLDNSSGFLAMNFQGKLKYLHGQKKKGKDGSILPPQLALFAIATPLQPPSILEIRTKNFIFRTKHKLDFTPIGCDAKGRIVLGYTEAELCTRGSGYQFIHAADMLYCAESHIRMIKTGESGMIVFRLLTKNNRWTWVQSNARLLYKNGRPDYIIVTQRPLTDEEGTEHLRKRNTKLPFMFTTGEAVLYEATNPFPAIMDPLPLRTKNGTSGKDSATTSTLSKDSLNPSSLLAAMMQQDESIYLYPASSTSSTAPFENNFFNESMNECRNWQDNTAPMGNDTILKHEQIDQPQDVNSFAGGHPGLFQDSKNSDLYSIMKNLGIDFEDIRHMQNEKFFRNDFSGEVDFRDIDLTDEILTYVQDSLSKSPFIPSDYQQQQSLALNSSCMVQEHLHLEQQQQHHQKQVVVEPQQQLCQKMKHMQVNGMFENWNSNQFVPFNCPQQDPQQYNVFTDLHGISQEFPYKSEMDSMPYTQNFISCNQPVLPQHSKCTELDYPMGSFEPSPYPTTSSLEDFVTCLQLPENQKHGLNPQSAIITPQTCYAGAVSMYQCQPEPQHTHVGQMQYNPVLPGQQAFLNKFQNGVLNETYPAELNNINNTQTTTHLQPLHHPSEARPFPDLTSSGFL
Sequence of Retinoic acid receptor alpha (Homo sapiens) (P10276 whole entry, looked up): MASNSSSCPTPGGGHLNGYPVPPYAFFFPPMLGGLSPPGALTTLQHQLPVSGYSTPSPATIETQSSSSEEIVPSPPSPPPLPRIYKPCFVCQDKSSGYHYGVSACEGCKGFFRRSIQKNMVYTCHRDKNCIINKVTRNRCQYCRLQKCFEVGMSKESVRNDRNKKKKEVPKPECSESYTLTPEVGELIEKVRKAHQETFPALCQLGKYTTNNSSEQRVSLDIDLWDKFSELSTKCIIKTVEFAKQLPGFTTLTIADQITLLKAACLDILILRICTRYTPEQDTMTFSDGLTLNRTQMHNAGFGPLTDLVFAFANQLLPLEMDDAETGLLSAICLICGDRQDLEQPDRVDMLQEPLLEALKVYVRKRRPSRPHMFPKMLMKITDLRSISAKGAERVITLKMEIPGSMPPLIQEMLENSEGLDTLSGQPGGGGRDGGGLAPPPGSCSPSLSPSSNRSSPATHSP

Cc1cc(-c2ccc(N)c(C)c2)ccc1N
inactive: [1] | [2] | [3] | [4] | [5] | [6] | [7] | [8] | [9] | [10] | [11] | [12] | [13] | [14] | [15] | [16] | [17] | [18]
active: [12] 60.2 µM

Cc1cccc([N+](=O)[O-])c1
not listed: [14] | [20]
inactive: all other assays above

C=CC(N)=O
active: [13] 47.6 µM
inactive: all other assays above

CCCCCCCCOC(=O)c1ccccc1C(=O)OCCCCCCCC
not listed: [10]
inactive: all other assays above

CC(C)(c1ccccc1)c1ccc(O)cc1
active: [1] 97 µM | [11] 46.6 µM | [12] 23.8 µM and 38.4 µM and 43 µM | [13] 40.4 µM [middle of 4 runs] | [15] 33.4 µM | [16] 33.4 µM | [17] 1.8 µM and 11.7 µM | [18] 56.3 µM
inactive: [2] | [3] | [4] | [5] | [6] | [7] | [8] | [9] | [10] | [11] | [12] | [19] | [15] | [16] | [17] | [18]

Clc1ccc(C(Cl)(Cl)Cl)cc1
not listed: [14] | [20]
inactive: all other assays above

Nc1ccc(-c2ccc(N)cc2)cc1
active: [1] 104 µM | [5] 91.2 µM | [8] 106 µM
not listed: [14]
inactive: all other assays above

NS(=O)(=O)C(F)(F)C(F)(F)C(F)(F)C(F)(F)C(F)(F)C(F)(F)C(F)(F)C(F)(F)F
inactive: [4] | [6] | [7] | [9] | [10] | [11] | [13] | [19] | [15] | [17] | [18]
active: [1] 99.3 µM | [2] 102 µM | [3] 77.9 µM | [5] 100 µM | [8] 61.7 µM | [11] 36.3 µM and 24.3 µM | [12] 40.4 µM and 227 µM and 21.6 µM | [13] 33.4 µM and 105 µM | [14] 29.9 µM and 262 µM and 17 µM | [16] 45.4 µM and 248 µM and 15.5 µM | [17] 40.4 µM and 29.7 µM

CCC(=O)O[C@H]1CC[C@H]2[C@@H]3CCC4=CC(=O)CC[C@]4(C)[C@H]3CC[C@]12C
active: [1] 86.5 µM | [2] 114 µM | [3] 65 µM | [4] 158 µM | [5] 108 µM | [8] 89.9 µM | [9] 92.1 µM | [10] 50.8 µM | [12] 72.9 µM and 100 µM | [13] 170 µM and 169 µM and 162 µM | [19] 38.6 µM | [16] 149 µM and 100 µM and 160 µM
inactive: [6] | [7] | [11] | [12] | [13] | [19] | [14] | [15] | [16] | [17] | [18]

CC1=C2C[C@H]3[C@@H](CC=C4C[C@@H](O)CC[C@@]43C)[C@@H]2CC[C@]12O[C@@H]1C[C@H](C)CN[C@H]1[C@H]2C
active: [1] 50 µM | [3] 16.5 µM | [5] 33.4 µM | [9] 41.2 µM | [11] 13.9 µM | [13] 13.3 µM | [16] 13.3 µM
inactive: all other assays above

Oc1ccc(C(c2ccc(O)cc2)(C(F)(F)F)C(F)(F)F)cc1
inactive: [1] | [2] | [3] | [4] | [5] | [6] | [7] | [8] | [9] | [20] | [11] | [12] | [13] | [19] | [15] | [16] | [18]
active: [20] 11.1 µM and 18.5 µM | [12] 7.18 µM and 8.05 µM | [13] 11.1 µM and 12.8 µM and 8.79 µM | [19] 11.1 µM and 5.94 µM and 13.3 µM | [14] 11.1 µM [middle of 4 runs] | [16] 16 µM

O=C(O)C(F)(F)C(F)(F)C(F)(F)C(F)(F)C(F)(F)F
not listed: [10]
inactive: all other assays above
